Drawing on PubChem BioAssay, this text covers composite z-score for 36 molecules.

SMILES strings stand for the structures.

Sequence of Epidermal growth factor receptor (Homo sapiens) (P00533 whole entry, looked up): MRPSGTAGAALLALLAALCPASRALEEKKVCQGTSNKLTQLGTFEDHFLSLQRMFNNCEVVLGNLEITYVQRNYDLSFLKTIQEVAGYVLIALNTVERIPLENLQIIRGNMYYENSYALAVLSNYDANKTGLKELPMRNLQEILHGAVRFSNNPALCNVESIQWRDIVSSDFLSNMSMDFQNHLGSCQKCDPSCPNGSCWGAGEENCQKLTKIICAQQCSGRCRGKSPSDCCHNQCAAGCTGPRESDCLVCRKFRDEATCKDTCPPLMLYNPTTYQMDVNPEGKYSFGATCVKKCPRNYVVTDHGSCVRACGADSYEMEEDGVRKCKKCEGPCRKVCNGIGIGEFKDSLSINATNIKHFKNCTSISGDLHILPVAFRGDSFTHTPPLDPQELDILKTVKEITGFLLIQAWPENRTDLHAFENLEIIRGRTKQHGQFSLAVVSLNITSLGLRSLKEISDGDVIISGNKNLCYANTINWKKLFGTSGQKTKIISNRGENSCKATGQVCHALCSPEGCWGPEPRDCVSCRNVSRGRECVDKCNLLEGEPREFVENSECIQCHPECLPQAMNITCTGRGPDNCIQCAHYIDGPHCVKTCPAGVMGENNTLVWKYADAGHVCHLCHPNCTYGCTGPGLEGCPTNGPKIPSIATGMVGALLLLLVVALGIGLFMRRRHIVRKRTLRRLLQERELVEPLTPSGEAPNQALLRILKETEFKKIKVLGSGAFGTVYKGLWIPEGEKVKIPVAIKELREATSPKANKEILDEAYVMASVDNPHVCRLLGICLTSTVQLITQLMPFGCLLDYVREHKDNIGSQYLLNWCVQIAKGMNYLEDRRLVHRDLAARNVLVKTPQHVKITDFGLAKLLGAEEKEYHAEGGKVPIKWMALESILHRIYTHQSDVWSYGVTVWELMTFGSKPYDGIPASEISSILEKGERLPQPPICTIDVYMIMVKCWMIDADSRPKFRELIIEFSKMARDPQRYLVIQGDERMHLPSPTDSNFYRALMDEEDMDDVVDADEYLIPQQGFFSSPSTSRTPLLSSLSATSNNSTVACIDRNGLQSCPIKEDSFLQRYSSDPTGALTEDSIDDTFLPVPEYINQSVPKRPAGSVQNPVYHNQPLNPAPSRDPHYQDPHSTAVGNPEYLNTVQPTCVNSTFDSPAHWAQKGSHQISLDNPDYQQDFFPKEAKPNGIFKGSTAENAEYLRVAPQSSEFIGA

This test addresses Epidermal growth factor receptor (Homo sapiens) (UniProt P00533). Nature of the test: compounds binding epidermal growth factor receptor – biochemical, small-molecule microarray, 635 nm fluorescence, primary screen (AID 1104).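 Note: score merges 667 nm emission intensity with spot signal to noise over triplicate slides.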 The conditions noted are these: EGFR binding, higher = more signal.
On to `COCCOC(=O)N1C(=O)[C@@]2(c3cc(C#CC4=CCCCC4)ccc31)[C@H](C(N)=O)[C@H]1C(=O)O[C@H](c3ccccc3)[C@H](c3ccccc3)N1[C@@H]2c1ccccc1OCCO`, for which the composite z-score was 0.32. The figure for `O=C1NC(=O)C2C1C=CC(C(O)c1ccco1)N2Nc1ccccn1` (stereo unspecified) is 0.217; for `CCCCN1CC=CC23O[C@@H]4/C=C\CCC(C)OC(=O)C4[C@H]2C(=O)N(C(CO)C(C)C)[C@@H]3C1=O` (stereo partly specified) it is -0.474.

Turning to `CC=CC(O)C1C=CC2C(=O)N(c3ccccc3)C(=O)C2N1Nc1ccccc1F` (stereo unspecified), the composite z-score came out at 0.114.

As to `COc1ccccc1CN1C(=O)c2ccccc2[C@](Cc2ccccc2I)(C(=O)NCC(F)(F)F)[C@@H]1c1ccc(CO)cc1`, the composite z-score was -0.24.

On to `O=C1NC(=O)C2C1C=CC(C(O)c1c(F)cccc1Cl)N2Nc1ccc(Cl)cc1Cl` (stereo unspecified), for which the composite z-score is -0.391. The figure for `COC(=O)[C@@]1(Cc2ccccc2)[C@H]2c3cc(C(=O)N(C)C)n(CCc4ccc(O)c(OC)c4)c3C[C@H]2CN1C(=O)c1ccccc1` is 0.569. `CCCNC(=O)[C@@H]1c2ccccc2C(=O)N(C(C)C)[C@H]1c1ccc(CO)cc1` had a composite z-score of -0.87.

In the case of `[N-]=[N+]=Nc1ccccc1[C@H]1OC(c2ccc(OCCCO)cc2)=N[C@@]1(Cc1ccccc1)C(=O)N1CCCCC1`, the composite z-score was determined as 0.422. For `C=CCC(OC(C)=O)[C@@H]1[C@@H](N(Cc2cccc3ccccc23)C(=O)Cc2ccc(F)cc2)c2cc(OCCCO)ccc2N1C(=O)c1ccc2ccccc2n1` (stereo partly specified), the composite z-score is -0.06.

In turn, `C[N+](C)(C)CCCC[C@@H]1NC(=O)[C@H]2C[C@@H](C(=O)NCCCCCCN)[C@@H](c3ccc(O)cc3)N2C1=O` registered a composite z-score of -0.397. Molecule `C=C(CCCC)/C(=C/C[C@@H](OC(=O)c1ccncc1)c1ccccc1OCCO)c1cnc2ccccc2c1` gave a composite z-score of 1.02. The molecule `O=C1c2ccccc2[C@](Cc2ccccc2I)(C(=O)NCC(F)(F)F)[C@H](c2ccc(CO)cc2)N1C1CCCCC1` came in with a composite z-score of 0.109.

`CC(C)N1C(=O)C[C@@](C(=O)NCCCN(C)C)(c2ccc([N+](=O)[O-])cc2)[C@H]1c1ccc(CO)cc1` displayed a composite z-score of -0.496. With `C=C[C@@H](COC(C)=O)N(C(=O)OC(C)(C)C)S(=O)(=O)c1ccc(Br)cc1`, the composite z-score worked out at 0.837.

With `CC1CC/C=C\[C@H]2OC34C=CCN(c5ccc(Cl)cc5)C(=O)[C@H]3N(CCCCCO)C(=O)[C@]4(C)C2C(=O)O1` (stereo partly specified), the composite z-score was -1.24. Molecule `O=C1O[C@H](c2ccccc2)[C@H](c2ccccc2)N2[C@H]1[C@@H](C(=O)Nc1nc3ccccc3s1)[C@]1(C(=O)Nc3ccc(C#CCCO)cc31)[C@H]2c1ccc(O)cc1` showed a composite z-score of 0.591. The molecule `COCCOC(=O)N1C(=O)[C@@]2(c3cc(C#CC4(O)CCCCCC4)ccc31)[C@H](c1ccc(O)cc1)N1[C@H](c3ccccc3)[C@H](c3ccccc3)OC(=O)[C@H]1[C@@H]2C(=O)NC[C@H](O)c1ccccc1` displayed a composite z-score of 0.783.

`O=C1O[C@@H](c2ccccc2)[C@@H](c2ccccc2)N2[C@@H](c3ccccc3OCCO)[C@]3(C(=O)Nc4ccc(C#CCCO)cc43)[C@@H](C(=O)N3CCCCCCC3)[C@H]12` returned a composite z-score of 2.05. With `COc1ccc([Si](C)(C)[C@@H]2[C@@H](CCO)O[C@]3(C(=O)N(Cc4ccc(N5CCCCC5=O)cc4)c4ccccc43)[C@H]2C)cc1`, the composite z-score amounted to 0.336.

For the molecule `O=C(NCC(F)(F)F)[C@@H]1c2ccccc2C(=O)N(Cc2cc(F)cc(C(F)(F)F)c2)[C@H]1c1ccc(CO)cc1`, the composite z-score is -1.12. The same measure for `Cc1ccccc1C(O)C1C=CC2C(=O)N(C)C(=O)C2N1N(c1ccccc1)c1ccccc1` (stereo unspecified): 0.304; for `O=C(CS)NCCCCCCNC(=O)[C@H]1C[C@H]2C(=O)N[C@@H](Cc3ccccc3)C(=O)N2[C@H]1c1ccc(O)cc1`: 0.0478.

For `C=CCN1Cc2ccccc2[C@H]2OC(c3ccc(OCCCO)cc3)=N[C@@]2(CC=C)C1=O`, the composite z-score turned out to be 0.901. `CO[C@]12C=C(Br)[C@@H](C[C@@H]1c1cccc(C)c1)[C@@]1(CO1)C2=O` returned a composite z-score of -0.14. In turn, `C=CC[C@]1(C(=O)O)COC(c2ccc(OCCCO)cc2)=N1` had a composite z-score of 0.0943.

As for `CCOC(=O)[C@H]1[C@@H]2C(=O)N3CCC[C@H]3[C@H](O[Si](C(C)C)(C(C)C)C(C)C)[C@H]2C=C2CCN(S(=O)(=O)c3ccc(C)cc3)C[C@H]21`, the composite z-score was 0.586. Consider `CN(C)CCCCNC(=O)[C@@H]1C[C@@H]2C(=O)N[C@@H](Cc3ccccc3)C(=O)N2[C@@H]1c1cccc(OCCO)c1`, for which the composite z-score was found to be 0.404. The same measure for `C=C(C)C1CCC(C(O)C2C=CC3C(=O)N(C)C(=O)C3N2N2CCCCC2)CC1` (stereo unspecified): 1.16. `CN1C(=O)C2C=CC(C(O)c3ccccn3)N(N(c3ccccc3)c3ccccc3)C2C1=O` (stereo unspecified): the composite z-score was determined as 0.22. For the molecule `CN(C)CCCNC(=O)[C@@]1(C)c2ccccc2C(=O)N(Cc2ccccc2)[C@H]1c1ccc(CO)cc1`, the composite z-score is -1.48.

For `C=CCNC(=O)[C@@H]1[C@H]2C(=O)O[C@H](c3ccccc3)[C@H](c3ccccc3)N2[C@H](c2ccc(O)cc2)[C@@]12C(=O)N(C(=O)OCCOC)c1ccc(C#CC3(O)CCCCCC3)cc12`, the composite z-score was -1.5. Take `CN(C)C(=O)[C@@]1(Cc2ccccc2CN=[N+]=[N-])N=C(c2ccc(OCCCO)cc2)O[C@H]1c1ccccc1CN=[N+]=[N-]`: the composite z-score was -0.167. `O=C1O[C@@H](c2ccccc2)[C@@H](c2ccccc2)N2[C@@H](c3ccc(O)cc3)[C@]3(C(=O)Nc4ccc(C#CC5=CCCCC5)cc43)[C@@H](C(=O)NC[C@H](O)c3ccccc3)[C@H]12` gave a composite z-score of 0.829.

The molecule `CC(C)(C)OC(=O)CC[C@]1(C(=O)NCc2ccccc2)N=C(c2ccc(OCCCO)cc2)O[C@H]1c1ccccc1CN=[N+]=[N-]` yielded a composite z-score of 0.227. The molecule `CC(C)C[C@@H]1NC(=O)[C@@H]2C[C@H](C(=O)NCCCCN(C)C)[C@H](c3cccc(OCCO)c3)N2C1=O` gave a composite z-score of -0.0053.
